Source: ChEMBL document CHEMBL1157539, “Thousands of chemical starting points for antimalarial lead identification” (Nature, 2010)

Experiments:
Format in all cases: functional
[1] = system: Plasmodium falciparum; test: GSK_TCMDC: Inhibition of Plasmodium falciparum 3D7 in whole red blood cells, using parasite LDH activity as an index of growth. Test compounds present at 2uM
[2] = system: Plasmodium falciparum; test: GSK_TCMDC: Inhibition of Plasmodium falciparum Dd2 in whole red blood cells, using parasite LDH activity as an index of growth. Test compounds present at 2uM
[3] = system: HepG2; test: GSK_TCMDC: Percent inhibition of human HepG2 cell line. Test compounds present at 10uM.

SMILES | Inhibition [1] [%] | Inhibition [2] [%] | Inhibition [3] [%]
CS(=O)(=O)c1cccc(-c2cnc3[nH]cc(-c4cccc(CCN)c4)c3c2)c1.O=C(O)C(F)(F)F | 99 | 74 | 0
CCCCCCN1CCN(Cc2cccc(NC(=O)c3cccc(OCC)c3)c2)CC1.O=C(O)C(F)(F)F | 85 | 48 | 65
CN(CCCN)CCCNc1ccnc2cc(Cl)ccc12 | 100 | 0 | 1
CCn1cc(-c2nc(-c3cc(OC)cc(OC)c3)no2)c(=O)c2ccccc21 | 89 | 77 | 0
CCN(CCCNc1nc(=S)[nH]c2cc(OC)c(OC)cc12)c1ccccc1 | 100 | 23 | 14
COC(=O)C(Cc1ccccc1)C(CSCc1ccc(OC)cc1)C(=O)N[C@@H](C(=O)OC(C)(C)C)c1ccc(C(C)(C)C)cc1 (stereo not given in full) | 93 | 44 | 0
O=C(O)C(F)(F)F.O=S(=O)(NCCN1CCCC1)c1cccc(-c2ccc(CNCc3ccccc3)cc2)c1 | 95 | 41 | 54
COc1ccc2ncc(OC)c(CCN3CC[C@@H](NCc4ccc5c(n4)NC(=O)CS5)[C@H](O)C3)c2n1 | 94 | 99 | 21
Cl.O=c1nc(NCCCNCc2cc3c(Cl)cc(Cl)cc3[nH]2)[nH]c2ccsc12 | 96 | 11 | 62
CCOc1ccc(-c2cc3nc(C4CCNCC4)c(C(=O)Nc4ccc(C)cc4Cl)cn3n2)cc1.Cl | 95 | 22 | 63
